Experiment [1] has as its target T1, Serine/threonine-protein kinase TBK1 (Homo sapiens) (UniProt Q9UHD2).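 Note: values are mean inhibition of TBK1, screened as part of the GSK published kinase inhibitor set.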
T1 sequence (whole entry): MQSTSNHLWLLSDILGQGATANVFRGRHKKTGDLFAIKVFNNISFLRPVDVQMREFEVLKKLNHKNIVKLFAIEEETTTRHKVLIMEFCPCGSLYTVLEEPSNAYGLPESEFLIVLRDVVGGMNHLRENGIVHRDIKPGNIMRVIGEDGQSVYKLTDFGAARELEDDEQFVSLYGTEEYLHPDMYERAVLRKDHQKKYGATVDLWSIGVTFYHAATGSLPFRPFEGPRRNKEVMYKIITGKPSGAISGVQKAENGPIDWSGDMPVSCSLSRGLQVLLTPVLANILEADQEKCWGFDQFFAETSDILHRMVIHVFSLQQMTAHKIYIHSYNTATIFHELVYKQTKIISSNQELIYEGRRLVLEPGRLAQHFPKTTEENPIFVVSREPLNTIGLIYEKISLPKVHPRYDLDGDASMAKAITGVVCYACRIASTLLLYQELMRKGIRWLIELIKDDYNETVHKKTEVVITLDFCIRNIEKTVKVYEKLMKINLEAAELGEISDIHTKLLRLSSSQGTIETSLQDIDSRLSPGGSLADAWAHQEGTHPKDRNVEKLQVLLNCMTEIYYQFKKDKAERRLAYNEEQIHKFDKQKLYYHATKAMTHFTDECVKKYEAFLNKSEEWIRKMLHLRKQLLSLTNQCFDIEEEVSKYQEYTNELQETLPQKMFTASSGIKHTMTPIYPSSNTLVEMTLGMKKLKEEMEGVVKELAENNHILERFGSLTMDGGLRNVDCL
To be noted: at 1 µM.

Experiment [2] deals with T2, Testis-specific serine/threonine-protein kinase 1 (Homo sapiens) (UniProt Q9BXA7).
T2 sequence (whole entry): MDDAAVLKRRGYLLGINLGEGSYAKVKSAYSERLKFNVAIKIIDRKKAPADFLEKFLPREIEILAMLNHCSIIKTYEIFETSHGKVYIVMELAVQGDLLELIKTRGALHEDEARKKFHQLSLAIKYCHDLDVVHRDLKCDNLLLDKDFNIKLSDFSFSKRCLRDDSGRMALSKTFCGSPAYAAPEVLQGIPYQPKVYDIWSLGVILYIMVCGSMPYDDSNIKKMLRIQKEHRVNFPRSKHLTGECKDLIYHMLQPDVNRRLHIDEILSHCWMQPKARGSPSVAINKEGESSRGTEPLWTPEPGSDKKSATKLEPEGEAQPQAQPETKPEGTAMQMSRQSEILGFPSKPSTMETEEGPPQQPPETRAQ
To be noted: at 0.1 µM.

Experiment [3] deals with T2, Testis-specific serine/threonine-protein kinase 1 (Homo sapiens). To be noted: at 1 µM.
The target in experiment [4] is T3, Testis-specific serine/threonine-protein kinase 2 (Homo sapiens) (UniProt Q96PF2).
T3 sequence (whole entry): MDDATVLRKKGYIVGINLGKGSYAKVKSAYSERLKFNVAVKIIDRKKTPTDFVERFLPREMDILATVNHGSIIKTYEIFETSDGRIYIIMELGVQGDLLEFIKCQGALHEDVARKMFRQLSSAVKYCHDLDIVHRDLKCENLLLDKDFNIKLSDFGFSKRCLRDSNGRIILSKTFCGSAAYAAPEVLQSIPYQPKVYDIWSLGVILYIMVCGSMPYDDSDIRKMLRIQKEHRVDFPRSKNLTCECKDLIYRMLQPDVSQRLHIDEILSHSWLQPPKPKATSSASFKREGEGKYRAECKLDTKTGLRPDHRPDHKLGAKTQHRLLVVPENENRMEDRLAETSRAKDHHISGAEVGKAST
To be noted: at 0.1 µM.

In experiment [5] the target is T3, Testis-specific serine/threonine-protein kinase 2 (Homo sapiens). To be noted: at 1 µM.
Experiment [6] deals with Casein kinase I isoform alpha (Homo sapiens) (UniProt P48729). To be noted: at 0.1 µM.
Experiment [7] shares this target. To be noted: at 1 µM.
Experiment [8] has as its target Casein kinase I isoform gamma-1 (Homo sapiens) (UniProt Q9HCP0). To be noted: at 0.1 µM.
Experiment [9] shares this target. To be noted: at 1 µM.
Experiment [10] deals with Casein kinase I isoform gamma-2 (Homo sapiens) (UniProt P78368). To be noted: at 0.1 µM.
For experiment [11] the target is unchanged. To be noted: at 1 µM.
Experiment [12] concerns the target Casein kinase I isoform gamma-3 (Homo sapiens) (UniProt Q9Y6M4). To be noted: at 0.1 µM.
The target is the same in experiment [13]. To be noted: at 1 µM.
For experiment [14], the target named is Cyclin-dependent kinase 1 (Homo sapiens) (UniProt P06493). To be noted: at 0.1 µM.
For experiment [15] the target is unchanged. To be noted: at 1 µM.
Experiment [16] addresses Cyclin-dependent kinase 2 (Homo sapiens) (UniProt P24941). To be noted: at 0.1 µM.
Experiment [17] shares this target. To be noted: at 1 µM.
Experiment [18] shares this target. To be noted: at 0.1 µM. The source holds these as a separate data set.
For experiment [19] the target is unchanged. To be noted: at 1 µM. This is another data set of the same source.
The target in experiment [20] is CDK3/Cyclin E (Homo sapiens) (UniProt P24864+Q00526). To be noted: at 0.1 µM.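 Note: reported percentages are mean inhibition values.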
Sequence of CDK3/Cyclin E (Homo sapiens) (P24864 whole entry, looked up): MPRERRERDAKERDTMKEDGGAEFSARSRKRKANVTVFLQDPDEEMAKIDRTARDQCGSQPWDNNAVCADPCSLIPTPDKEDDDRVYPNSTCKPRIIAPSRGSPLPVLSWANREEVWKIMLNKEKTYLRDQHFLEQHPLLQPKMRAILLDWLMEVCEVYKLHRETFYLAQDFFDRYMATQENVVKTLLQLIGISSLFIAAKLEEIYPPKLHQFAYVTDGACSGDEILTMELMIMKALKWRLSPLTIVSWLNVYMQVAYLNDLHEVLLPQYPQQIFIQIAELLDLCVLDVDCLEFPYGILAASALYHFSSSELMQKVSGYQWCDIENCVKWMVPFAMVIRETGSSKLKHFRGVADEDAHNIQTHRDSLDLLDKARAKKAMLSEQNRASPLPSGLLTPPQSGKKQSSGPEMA
Sequence of CDK3/Cyclin E (Homo sapiens) (Q00526 whole entry, looked up): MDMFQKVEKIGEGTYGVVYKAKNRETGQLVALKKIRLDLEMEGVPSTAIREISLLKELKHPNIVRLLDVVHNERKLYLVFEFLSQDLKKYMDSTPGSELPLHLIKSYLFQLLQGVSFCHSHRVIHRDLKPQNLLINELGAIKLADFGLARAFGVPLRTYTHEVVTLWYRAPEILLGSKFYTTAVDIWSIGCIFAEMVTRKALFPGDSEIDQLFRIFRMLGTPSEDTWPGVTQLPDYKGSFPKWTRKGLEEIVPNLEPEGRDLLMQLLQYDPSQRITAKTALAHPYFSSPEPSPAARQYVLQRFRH

Sequence of Casein kinase I isoform gamma-2 (Homo sapiens) (P78368 whole entry, looked up, canonical isoform): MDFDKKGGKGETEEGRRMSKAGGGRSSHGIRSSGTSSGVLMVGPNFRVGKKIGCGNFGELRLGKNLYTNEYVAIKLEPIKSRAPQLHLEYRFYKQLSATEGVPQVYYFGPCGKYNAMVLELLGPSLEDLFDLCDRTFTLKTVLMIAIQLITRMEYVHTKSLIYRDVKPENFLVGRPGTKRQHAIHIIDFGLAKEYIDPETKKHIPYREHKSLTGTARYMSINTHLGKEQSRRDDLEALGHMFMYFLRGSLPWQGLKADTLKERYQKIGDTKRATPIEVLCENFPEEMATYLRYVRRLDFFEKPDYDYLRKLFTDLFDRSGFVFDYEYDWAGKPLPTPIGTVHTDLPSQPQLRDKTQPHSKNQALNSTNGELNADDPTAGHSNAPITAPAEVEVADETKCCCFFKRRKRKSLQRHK
Sequence of Casein kinase I isoform gamma-3 (Homo sapiens) (Q9Y6M4 whole entry, looked up, canonical isoform): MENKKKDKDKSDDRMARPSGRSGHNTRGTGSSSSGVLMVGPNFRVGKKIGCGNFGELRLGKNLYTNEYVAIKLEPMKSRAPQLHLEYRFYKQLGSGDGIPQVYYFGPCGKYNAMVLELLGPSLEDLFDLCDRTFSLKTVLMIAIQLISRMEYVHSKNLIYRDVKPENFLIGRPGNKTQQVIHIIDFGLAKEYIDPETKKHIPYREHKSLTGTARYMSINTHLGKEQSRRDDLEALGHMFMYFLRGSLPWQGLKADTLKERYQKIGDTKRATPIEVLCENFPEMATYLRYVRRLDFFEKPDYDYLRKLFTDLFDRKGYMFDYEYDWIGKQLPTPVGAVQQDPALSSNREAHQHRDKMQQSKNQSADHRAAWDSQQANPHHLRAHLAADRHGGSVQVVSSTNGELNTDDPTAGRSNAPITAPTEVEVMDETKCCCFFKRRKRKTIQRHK
Sequence of Casein kinase I isoform alpha (Homo sapiens) (P48729 2-337 limits assumed): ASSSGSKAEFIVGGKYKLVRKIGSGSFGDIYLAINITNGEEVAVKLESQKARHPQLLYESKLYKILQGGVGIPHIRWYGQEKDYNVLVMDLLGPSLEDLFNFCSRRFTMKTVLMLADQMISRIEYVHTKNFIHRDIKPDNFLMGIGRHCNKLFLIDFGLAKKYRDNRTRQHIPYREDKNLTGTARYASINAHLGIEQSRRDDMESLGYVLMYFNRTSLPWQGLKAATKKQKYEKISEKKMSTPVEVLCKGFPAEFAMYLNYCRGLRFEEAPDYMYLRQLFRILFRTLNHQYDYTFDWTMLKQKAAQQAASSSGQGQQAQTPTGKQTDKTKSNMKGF
Sequence of Casein kinase I isoform gamma-1 (Homo sapiens) (Q9HCP0 whole entry, looked up, canonical isoform): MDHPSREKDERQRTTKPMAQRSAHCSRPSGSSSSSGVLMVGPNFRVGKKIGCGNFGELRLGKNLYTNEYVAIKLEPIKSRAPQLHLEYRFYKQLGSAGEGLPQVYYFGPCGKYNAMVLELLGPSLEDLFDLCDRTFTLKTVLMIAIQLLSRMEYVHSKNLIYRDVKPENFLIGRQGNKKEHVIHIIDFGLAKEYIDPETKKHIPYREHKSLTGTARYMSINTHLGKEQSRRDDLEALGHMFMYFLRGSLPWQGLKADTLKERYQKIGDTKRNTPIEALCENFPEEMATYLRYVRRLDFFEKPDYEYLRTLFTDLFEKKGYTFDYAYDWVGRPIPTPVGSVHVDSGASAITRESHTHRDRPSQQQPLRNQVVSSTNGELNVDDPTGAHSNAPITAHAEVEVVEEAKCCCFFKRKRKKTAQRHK
Sequence of Cyclin-dependent kinase 1 (Homo sapiens) (P06493 whole entry, looked up): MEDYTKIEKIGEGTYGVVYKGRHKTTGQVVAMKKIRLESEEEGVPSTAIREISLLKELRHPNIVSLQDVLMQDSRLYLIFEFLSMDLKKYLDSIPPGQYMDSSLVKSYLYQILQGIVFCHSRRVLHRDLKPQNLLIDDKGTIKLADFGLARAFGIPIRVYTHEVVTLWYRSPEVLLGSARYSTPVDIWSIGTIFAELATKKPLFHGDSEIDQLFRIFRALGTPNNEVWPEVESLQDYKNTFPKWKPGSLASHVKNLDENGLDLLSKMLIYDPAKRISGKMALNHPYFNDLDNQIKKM

In the case of `CCCN1CCC(Oc2cc(Nc3nc(Nc4cccc(F)c4C(N)=O)c4cc[nH]c4n3)c(OC)cc2Cl)CC1`, the inhibition in [1] turned out to be 2.35%; in experiment [2], 21.3%; in experiment [3], 57.3%; in [4], 7.49%; in experiment [5], 26.8%; in [6] it was 0.93%. Moreover, the inhibition in experiment [7] is 12.1%; in experiment [8], -0.95%; in experiment [9], 8.29%; in experiment [10], -0.58%; in experiment [11], 6.61%; in [12], -0.08%. Also, the inhibition in [13] is 20.9%; in experiment [14] it was -0.34%; in [15] it was 0.53%; in [16] it was 1.48%; in experiment [17], 5.95%; in experiment [18] it was -0.16%. Moreover, the inhibition stood at 0.71% in experiment [19] and 0.11% in [20].
For the compound `Nc1nc(-c2ccccn2)c(-c2ccc3ncccc3n2)s1`, the inhibition in [1] was 5.59%; in [2] it was 2.46%; in experiment [3], 2.87%; in [4], 0.45%; in experiment [5], 1.96%; in experiment [6], 2.13%. Besides, the inhibition in experiment [7] is 6.1%; in experiment [8] it was 3.23%; in experiment [9], 12.6%; in experiment [10] it was 3.14%; in [11] it was 10.1%; in experiment [12], 4%. Further, the inhibition stood at 17.4% in experiment [13]; 0.79% in experiment [14]; 3.13% in [15]; 1.62% in [16]; 1.29% in experiment [17]; 4.08% in experiment [18]. The inhibition in experiment [19] turned out to be 5.96%; in [20] it was 2.27%.
`CCN1CCC(CC(=O)Nc2n[nH]c3nc(-c4cccs4)c(Br)cc23)CC1`: the inhibition in experiment [1] is 1.1%; in experiment [2], -1.56%; in experiment [3] it was -1.9%; in [4] it was -1.62%; in experiment [5], -1.24%; in experiment [6], 0.63%. Besides, the inhibition is -0.71% in experiment [7]; -2.56% in experiment [8]; -1.74% in experiment [9]; -1.74% in experiment [10]; -0.99% in experiment [11]; -2.3% in experiment [12]. The inhibition in [13] was 0.47%; in experiment [14] it was 0.69%; in experiment [15], 5%; in experiment [16] it was 0.61%; in [17] it was 6.41%; in experiment [18], -0.6%. Also, the figures for the inhibition in [19] and in experiment [20] were 5.24% and -0.39%, respectively.
With `CCn1c(-c2nonc2N)nc2cnc(Oc3cccc(NC(=O)c4ccc(OCCN5CCOCC5)cc4)c3)cc21`, the inhibition in experiment [1] was 7.42%; in experiment [2], 24.3%; in experiment [3], 72.8%; in experiment [4] it was 2.29%; in experiment [5] it was 3.44%; in [6], 0.67%. Moreover, the inhibition amounted to 1.31% in experiment [7]; 3.07% in [8]; 2.93% in [9]; 2.55% in experiment [10]; 3.09% in experiment [11]; 1.57% in experiment [12]. Moreover, the inhibition was 1.58% in experiment [13]; 0.45% in experiment [14]; 3.69% in [15]; 2.58% in experiment [16]; 7.1% in experiment [17]; 2.65% in experiment [18]. Also, the inhibition is 5.1% in experiment [19] and -0.07% in experiment [20].
Turning to `COc1ccc(-c2ccncc2)cc1C(N)=O`, the inhibition was found to be 2.44% in experiment [1]; 5.12% in [2]; 3.57% in experiment [3]; 3.23% in experiment [4]; 1.75% in experiment [5]; 4.33% in experiment [6]. In addition, the inhibition was 10.2% in experiment [7]; 3.94% in experiment [8]; 4.04% in experiment [9]; 3.53% in experiment [10]; 3.82% in [11]; 3.17% in experiment [12]. Also, the inhibition worked out at 1.39% in experiment [13]; 2.26% in experiment [14]; 0.88% in experiment [15]; 3.39% in [16]; 2.68% in [17]; 3.05% in experiment [18]. Also, the inhibition in experiment [19] is 4.66%; in experiment [20], -2.82%.
For `CCn1c(-c2nonc2N)nc2c(C#CC(C)(C)O)nc(OC[C@@H](N)c3ccccc3)cc21`, the inhibition is 3.45% in experiment [1]; 9.5% in experiment [2]; 53.4% in [3]; 0.46% in experiment [4]; -0.44% in [5]; -0.17% in [6]. Further, the inhibition was 0.97% in experiment [7]; -1.79% in experiment [8]; 2.42% in experiment [9]; -1.05% in experiment [10]; 2.82% in experiment [11]; -1.72% in experiment [12]. Moreover, the inhibition was 1.57% in experiment [13]; -0.31% in experiment [14]; -0.33% in [15]; 0.3% in experiment [16]; 5.96% in [17]; -0.8% in experiment [18]. The inhibition was 1.32% in [19] and -0.42% in experiment [20].
With `CC1=C(C(=O)Nc2ccc3[nH]ncc3c2)C(c2ccc(F)cc2)NC(=O)N1` (stereo not given), the inhibition is 3.11% in experiment [1]; 1.04% in experiment [2]; 1.21% in experiment [3]; 1.2% in experiment [4]; 1.4% in experiment [5]; 0.46% in experiment [6]. Also, the inhibition stood at 1.43% in [7]; 1.54% in [8]; 2.31% in experiment [9]; 1.41% in experiment [10]; 1.77% in experiment [11]; 0.29% in [12]. The inhibition in experiment [13] is 0.47%; in [14], 0.21%; in experiment [15], -0.93%; in experiment [16], 3.84%; in [17] it was 7.76%; in [18] it was 2.47%. Further, the inhibition turned out to be 9.24% in experiment [19] and 3.12% in [20].

By inhibition is commonly meant the change of the read-out against control, counted positive when it falls.

Source of the values: ChEMBL document CHEMBL1961873, “Compounds: GSK PKIS; Assays: Nanosyn kinase panel” (2012).
